# From PubChem BioAssay (EPA / NIEHS)
# Results filed as inconclusive are left out. The source made the active and inactive calls. The calls were made as follows: active = hit-call score of the fitted dose curve at least 0.9, where 1 is the maximum; inconclusive = response in the unintended direction; inactive = score below 0.9.
# Target: Estrogen receptor beta (Homo sapiens) (UniProt Q92731)
# Assay: OT_ER_ERbERb_0480: Odyssey Thera (OT) 8-hour HEK293T Protein-Complementation Assay for Estrogen Receptor-beta/-beta Homodimer (AID 2283357);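 also: active means signal gain over DMSO baseline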
# Procedure, shortened: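 Cells (HEK293T, stable ER-beta LBD PCA pair) are treated 8 hours, fixed and Draq5-stained; signal is fluorescence intensity increase relative to vehicle, fitted in the gain direction.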
# Estrogen receptor beta (Homo sapiens), sequence (Q92731 whole entry, looked up): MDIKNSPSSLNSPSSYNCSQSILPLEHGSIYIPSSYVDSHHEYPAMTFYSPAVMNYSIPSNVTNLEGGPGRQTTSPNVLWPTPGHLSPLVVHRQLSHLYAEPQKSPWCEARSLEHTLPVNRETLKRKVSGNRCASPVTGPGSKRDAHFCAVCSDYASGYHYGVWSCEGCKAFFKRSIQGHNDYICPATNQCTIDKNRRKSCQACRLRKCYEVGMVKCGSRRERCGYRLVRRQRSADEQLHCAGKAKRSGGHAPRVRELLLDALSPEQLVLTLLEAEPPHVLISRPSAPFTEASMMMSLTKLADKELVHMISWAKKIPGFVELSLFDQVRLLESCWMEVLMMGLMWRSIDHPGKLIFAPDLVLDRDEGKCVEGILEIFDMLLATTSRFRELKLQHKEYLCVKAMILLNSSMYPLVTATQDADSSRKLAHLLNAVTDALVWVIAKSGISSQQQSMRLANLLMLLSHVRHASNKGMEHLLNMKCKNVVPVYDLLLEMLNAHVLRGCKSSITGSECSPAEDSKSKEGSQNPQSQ
SMILES,AC50,outcome
CC(C)N1C(=O)N(c2ccccc2)CSC1=NC(C)(C)C,21.1 µM (active),
CC1(C)CCC(=Cc2ccc(Cl)cc2)C1(O)Cn1cncn1 (centres undefined),,inactive
COCc1cnc(C2=NC(C)(C(C)C)C(=O)N2)c(C(=O)O)c1 (centres undefined),,inactive
O=c1n(Cl)c(=O)n(Cl)c(=O)n1Cl,,inactive
C=C(C)CN(CC)c1c([N+](=O)[O-])cc(C(F)(F)F)cc1[N+](=O)[O-],,inactive
C=CCOC(=O)C(C)(C)OC(=O)c1cc(-n2c(=O)cc(C(F)(F)F)n(C)c2=O)ccc1Cl,,inactive
CCCC(=NOCC)C1=C(O)CC(CC(C)SCC)CC1=O (centres undefined),,inactive
CCSC(=O)N1CCCCCC1,,inactive
Cc1cnc(C2=NC(C)(C(C)C)C(=O)N2)c(C(=O)O)c1 (centres undefined),,inactive
CCOc1nc(C(Cl)(Cl)Cl)ns1,,inactive
CS(=O)(=O)c1ccc(C(=O)C2C(=O)CCCC2=O)c([N+](=O)[O-])c1,,inactive
COC(=O)NC(=S)Nc1ccccc1NC(=S)NC(=O)OC,,inactive
Nc1c(Cl)c(F)nc(OCC(=O)O)c1Cl,,inactive
COc1cc(Cl)c(OC)cc1Cl,,inactive
COP(=O)(OC)O/C(C)=C/C(=O)N(C)C,,inactive
Nc1c(Cl)c(Cl)nc(C(=O)O)c1Cl,,inactive
O=C(O)c1c(Cl)ccc2cc(Cl)cnc12,,inactive
CC1(C)CON(Cc2ccccc2Cl)C1=O,,inactive
CCOc1nc(F)cc2nc(S(=O)(=O)Nc3c(Cl)cccc3Cl)nn12,,inactive
COC(=O)NS(=O)(=O)c1ccc(N)cc1,,inactive
Cc1ccc(N=CN(C)C=Nc2ccc(C)cc2C)c(C)c1,,inactive
CCOc1cc(C(C)(C)C)ccc1C1COC(c2c(F)cccc2F)=N1 (centres undefined),,inactive
COc1cc(OC)nc(NC(=O)NS(=O)(=O)c2ncccc2OCC(F)(F)F)n1,,inactive
CS(=O)(=O)c1cc(C(F)(F)F)ccc1C(=O)c1cnoc1C1CC1,,inactive
